# Results filed as inconclusive are left out. A call without a number means that no potency is given here. Unmarked numbers belong to inactive results. The source made the active and inactive calls. Calls come from the whole dose curve; as a rule, active = well fitted cell-killing curve with a large enough effect; inconclusive = small, poorly fitted or top-dose-only effect, or effect the other way; inactive = flat fitted curve, though single readings scatter.
# Experiments:
# Assay in all cases: Primary qHTS to identify gynecologic anti-cancer compounds using libraries of approved drugs and bioactive compounds (AID 1345084); note: nearly all actives have a fitted effect of over 55% in size
# C33A = details: Gynecologic cancer cell panel viability, ATPlite luminescence, 48 h; series mostly up to 57.5 µM
# Procedure, shortened: (§1)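 ATP-based viability (ATPlite), 1,000 cells/well, 16 h pre-incubation, 48 h compound at 37 C, 5% CO2, 15 min RT before read.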
# CAOV3 = details: Gynecologic cancer cell panel viability, ATPlite luminescence, 48 h; series mostly up to 57.5 µM
# Procedure, shortened: as §1
# CASKI = details: Gynecologic cancer cell panel viability, ATPlite luminescence, 48 h; series mostly up to 57.5 µM
# Procedure, shortened: as §1
# Es-2 = details: Gynecologic cancer cell panel viability, ATPlite luminescence, 48 h; series mostly up to 57.5 µM
# Procedure, shortened: as §1
# HeLa = details: Gynecologic cancer cell panel viability, ATPlite luminescence, 48 h; series mostly up to 57.5 µM
# Procedure, shortened: as §1
# Hek293T = details: Gynecologic cancer cell panel viability, ATPlite luminescence, 48 h, control line for the selectivity index; series mostly up to 57.5 µM
# Procedure, shortened: as §1
# JEG-3 = details: Gynecologic cancer cell panel viability, ATPlite luminescence, 48 h; series mostly up to 57.5 µM
# Procedure, shortened: as §1
# OV90 = details: Gynecologic cancer cell panel viability, ATPlite luminescence, 48 h; series mostly up to 57.5 µM
# Procedure, shortened: as §1
# Potency is the fitted concentration of half-maximal effect.
SMILES,Potency (C33A),Potency (CAOV3),Potency (CASKI),Potency (Es-2),Potency (HeLa),Potency (Hek293T),Potency (JEG-3),Potency (OV90)
CCN1CCC[C@@H]1CNC(=O)c1ccc2c(c1)NC(=O)c1cccc(C)c1S2,inactive,inactive,inactive,inactive,inactive,inactive,inactive,inactive
O=C(Nc1cnc(Cl)nc1)c1ccc(F)c(F)c1,inactive,inactive,inactive,inactive,inactive,inactive,inactive,inactive
O=C(NCCCN1CCOCC1)c1cnn2c(-c3ccccc3)cc(-c3ccccc3)nc12,inactive,inactive,inactive,inactive,inactive,inactive,inactive,inactive
CC1(CO)CC(O)[C@]2(C(=O)O)CCC34CC3(C=CC3[C@]5(C)C(CC[C@]34C)C(C)(CO)[C@@H](O)[C@H](O)[C@@H]5O)C2C1 (stereo partly drawn),inactive,inactive,inactive,inactive,inactive,inactive,inactive,inactive
O=c1cc(OCc2ccc(F)cc2)ccn1-c1ccc(OCCN2CCCC2)cc1,inactive,inactive,inactive,inactive,inactive,inactive,inactive,inactive
COc1cc(C(C)C)c(Oc2cnc(N)nc2N)cc1I,inactive,inactive,inactive,inactive,inactive,inactive,inactive,inactive
CCNC1(C(N)=O)CCN(c2ncnc3c2nc(-c2ccccc2Cl)n3-c2ccc(Cl)cc2)CC1,inactive,inactive,inactive,inactive,inactive,inactive,–,inactive
N#Cc1ccc2ncnc(NCCc3ccccc3)c2c1,inactive,inactive,inactive,inactive,inactive,–,inactive,inactive
C=CC(C)(C)C12CC3C(=O)N4C(CC5(C(C)(C)C=C)c6ccccc6NC45)C(=O)N3C1Nc1ccccc12 (stereo not drawn),inactive,inactive,inactive,inactive,inactive,inactive,–,inactive
CC(C)c1cccc(C(C)C)c1NC(=O)Nc1ccc(Sc2ccc([N+](=O)[O-])cc2)cc1,inactive,inactive,inactive,inactive,inactive,–,inactive,inactive
C=C1C(=O)OC2CC(C)C(CCC(C)O)=CCC12 (stereo not drawn),inactive,inactive,inactive,inactive,inactive,inactive,–,inactive
COc1ccc(N2CCN(C(=O)c3cc4c(s3)-c3ccccc3S(=O)(=O)C4)CC2)cc1,inactive,inactive,inactive,inactive,inactive,–,inactive,inactive
CCC(C(C)O)n1ncn(-c2ccc(N3CCN(c4ccc(OCC5COC(Cn6cncn6)(c6ccc(F)cc6F)C5)cc4)CC3)cc2)c1=O (stereo not drawn),inactive,inactive,inactive,inactive,inactive,–,inactive,inactive
CC(C)(O)c1ccc2c(c1)ncn2-c1cccc(-c2ccccc2C#N)c1,inactive,inactive,inactive,inactive,inactive,inactive,inactive,inactive
Nc1nccc(-c2c(-c3ccc(F)cc3)ncn2C2CCCCC2)n1,inactive,inactive,inactive,inactive,inactive,–,inactive,–
COc1cccc(NCCC2(c3ccccc3)CC(C)(C)OC(C)(C)C2)c1,inactive,inactive,inactive,inactive,inactive,inactive,–,inactive
C=C(C)C1CCC2(C(=O)O)CCC3(C)C(CCC4C5(C)C(C=O)C(O)C(C)(C)C5CCC43C)C12 (stereo not drawn),inactive,inactive,inactive,inactive,inactive,inactive,inactive,inactive
CC(=O)OC1C(OC(=O)c2ccccc2)C2C(=C(C)CCC2(C)C)C23CCC(C)(C2)C(=O)CC13 (stereo not drawn),inactive,inactive,inactive,inactive,inactive,–,inactive,–
C=C1C(=O)O[C@@H]2[C@H]1CC[C@H](C)[C@]1(CCC(=O)O1)C2(C)O (stereo partly drawn),inactive,inactive,inactive,inactive,inactive,–,inactive,inactive
Cc1cc(C(=O)Nc2cc(Nc3ccc4c(/C=C/c5ccccn5)n[nH]c4c3)ccc2F)n(C)n1,inactive,inactive,inactive,inactive,inactive,–,inactive,inactive
O=C(Nc1ccc(Cl)cc1)Nc1cccc(-c2cccc(N3CCCC3)n2)c1,inactive,inactive,inactive,inactive,inactive,inactive,–,inactive
O=S(=O)(Nc1cc(Cl)c(Oc2cnc3ccccc3c2)c(Cl)c1)c1ccc(Cl)cc1Cl,inactive,inactive,inactive,inactive,inactive,inactive,inactive,inactive
Cn1ncc(Cl)c1-c1cc(C(=O)N[C@H](CN)Cc2ccc(F)c(F)c2)oc1Cl,2.24 µM (active),inactive,3.98 µM (active),inactive,inactive,–,inactive,14.1 µM (active)

# — PubChem BioAssay (NCATS)
